3 compounds from PubChem BioAssay (NCATS) can be followed below.

Each structure is given as a SMILES string. Values without a mark were called inactive. Active and inactive are the calls of the source. Rule as the data show it, unless noted: active = potency below about 10 µM; inactive = the rest.

Test [1] addresses Lysosomal acid glucosylceramidase (Homo sapiens) (UniProt P04062). Description: Glucocerebrosidase-p2 (AID 348). Also: potency is read from the fitted curve at half-maximal effect. The conditions noted are these: purified GBA, blue fluorogenic substrate, 40 min. A digest of the protocol: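 Normal human glucocerebrosidase (0.2 nM) with blue fluorogenic substrate (80 uM final) in citrate/phosphate pH 5.9 with 10mM sodium taurocholate, 0.01% tween-20; 40 min RT, NaOH/glycine stop; fluorescence Ex 365/Em 440; AC50 from a titration from 0.6 nM upwards.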

Test [2] has as its target Guanine nucleotide-binding protein G(i) subunit alpha-1 (Homo sapiens) (UniProt P63096). Description: qHTS Assay for Inhibitors of RGS12 GoLoco Motif Activity (Green Fluorophore) (AID 879; active = well fitted curve in the direction sought with a large enough effect;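 also: negative values mean loss of peptide binding seen as reduced polarization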). The following applies: Galphai1/FITC-RGS12 GoLoco peptide, fluorescence polarization; series mostly up to 57.1 µM. Put shortly: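 A drop in FITC polarization marked displacement of the FITC-tagged RGS12 GoLoco peptide (10 nM) from Gαi1 (50 nM). Compounds were incubated 10 min at room temperature in Tris pH 7.5 buffer containing 150 mM NaCl, 0.1 mM GDP and 0.05% NP40; unlabeled peptide titration served as control.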
On the technique in general: In qHTS, concentration-response curves come from the screen itself.

Sequence of Lysosomal acid glucosylceramidase (Homo sapiens) (P04062 whole entry, looked up): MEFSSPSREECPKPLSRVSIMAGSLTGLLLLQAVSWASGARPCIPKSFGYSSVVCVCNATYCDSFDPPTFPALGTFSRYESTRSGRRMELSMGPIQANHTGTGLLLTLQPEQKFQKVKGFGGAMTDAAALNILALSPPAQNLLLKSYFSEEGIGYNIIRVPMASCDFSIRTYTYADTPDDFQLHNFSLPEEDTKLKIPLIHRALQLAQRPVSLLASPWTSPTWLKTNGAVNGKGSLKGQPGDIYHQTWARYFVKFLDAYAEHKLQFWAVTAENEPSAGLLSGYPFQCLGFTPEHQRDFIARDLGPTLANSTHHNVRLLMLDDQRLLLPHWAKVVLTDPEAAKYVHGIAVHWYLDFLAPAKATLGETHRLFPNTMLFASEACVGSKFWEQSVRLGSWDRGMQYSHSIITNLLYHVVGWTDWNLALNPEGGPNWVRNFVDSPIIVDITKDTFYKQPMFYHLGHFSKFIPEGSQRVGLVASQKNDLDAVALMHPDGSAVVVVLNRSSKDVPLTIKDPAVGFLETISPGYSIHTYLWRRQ
Sequence of Guanine nucleotide-binding protein G(i) subunit alpha-1 (Homo sapiens) (P63096 whole entry, looked up): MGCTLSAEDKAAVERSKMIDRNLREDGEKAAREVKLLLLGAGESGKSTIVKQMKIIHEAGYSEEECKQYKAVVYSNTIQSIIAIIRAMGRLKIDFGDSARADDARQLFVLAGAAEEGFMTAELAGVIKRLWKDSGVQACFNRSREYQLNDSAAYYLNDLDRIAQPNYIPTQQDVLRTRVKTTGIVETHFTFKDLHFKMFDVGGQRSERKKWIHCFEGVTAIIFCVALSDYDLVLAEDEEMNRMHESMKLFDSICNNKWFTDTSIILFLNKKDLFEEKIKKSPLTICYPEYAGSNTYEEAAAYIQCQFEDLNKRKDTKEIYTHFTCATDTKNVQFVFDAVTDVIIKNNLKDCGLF

Consider `O=C(O)[C@H](Cc1c[nH]c2ccccc12)N1C(=O)c2ccccc2C1=O`, for which the Potency in test [1] is greater than 11.4 µM.
In the case of `CN(C)CCCN=c1c2ccccc2n(C)c2[nH]c(=O)n(C)c(=O)c12`, the Potency in test [1] was greater than 11.4 µM.
As for `O=c1c2ccccc2nc2n1CCc1c-2[nH]c2ccccc12`, in test [2], the compound was called inactive.
